# FMDV inh – foot and mouth disease virus antiviral activity | AID 1159524 | 410,000 tested, 1.2% active | FMDV antiviral cell-based qHTS | Potency, µM (top dose mostly 57.9 µM), for inactives: top-dose activity change, negative = inhibition, hits mostly inhibitors; calls by dose curve; tested in HEK293T cells; further: read-out not given here; nearly all actives have a fitted effect of over 45% in size
# AmpC inh detg – inhibitors of E. coli AmpC beta-lactamase with detergent; 370,000 tested, 0.041% active; Potency, µM (highest dose often 114 µM), without a hit: top-dose activity change, negative = inhibition, usual class: inhibitors; AmpC hydrolysis of nitrocefin, absorbance 480 nm, 0.01% Triton; P00811;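 further: 0% = no-compound wells and -100% = no-enzyme wells; nearly all actives have a fitted effect of over 25% in size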
# Target sequence (P00811 whole entry, looked up): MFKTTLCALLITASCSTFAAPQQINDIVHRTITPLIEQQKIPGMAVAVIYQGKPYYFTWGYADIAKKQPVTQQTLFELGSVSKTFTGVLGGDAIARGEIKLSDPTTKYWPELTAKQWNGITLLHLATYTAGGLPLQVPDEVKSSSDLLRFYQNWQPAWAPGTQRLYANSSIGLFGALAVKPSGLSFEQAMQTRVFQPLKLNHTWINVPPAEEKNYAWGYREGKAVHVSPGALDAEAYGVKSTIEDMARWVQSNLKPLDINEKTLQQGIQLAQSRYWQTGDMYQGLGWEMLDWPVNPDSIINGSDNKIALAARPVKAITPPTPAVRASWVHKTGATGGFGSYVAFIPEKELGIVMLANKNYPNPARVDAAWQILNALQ
#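 AmpC (5.3 nM in the dispensed reagent) in 20 mM phosphate pH 7.0 with 0.01% (detergent screen) or 0.0001% Triton X-100 was preincubated with compounds for 15 min at room temperature. Nitrocefin was then added from an 800 uM solution, and hydrolysis was followed at 480 nm.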
# AMA1-RON2 inh – AMA1-RON2 (P. falciparum) interaction inhibition; AlphaScreen AMA1-biotinylated RON2 peptide binding; Potency, µM (titrated, usually from 58.2 µM), without a hit: at the top dose activity change, negative = inhibition, most hits filed as inhibitors; 360,000 tested, 0.2% active; AID 720542;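 further: 0% = vehicle wells and -100% = peptide control; nearly all actives have a fitted effect of over 45% in size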
#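 AMA1 (3D7) with his tag at 25 nM final met compounds first, then biotinylated RON2 peptide at 25 nM; detection used donor plus acceptor beads, 10 µg/mL apiece, read by AlphaScreen after 30 min at room temperature.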
# AmpC inh no detg – AmpC beta-lactamase inhibition without detergent. AmpC nitrocefin hydrolysis, absorbance 480 nm, 0.0001% Triton. Potency, µM (top dose mostly 57.1 µM), inactives show at the top dose activity change, negative = inhibition, most hits filed as inhibitors. 330,000 tested, 0.52% active. AID 485341;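 further: plate controls were no compound for no effect and no enzyme for full effect; nearly all actives have a fitted effect of over 20% in size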
#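 AmpC (5.3 nM in the dispensed reagent) in 20 mM phosphate pH 7.0 with 0.01% (detergent screen) or 0.0001% Triton X-100 was preincubated with compounds for 15 min at room temperature. Nitrocefin was then added from an 800 uM solution, and hydrolysis was followed at 480 nm.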
# Sm TGR inh – S. mansoni TGR enzyme inhibition | purified TGR, DTNB reduction, TNB absorbance 405 nm | Potency, µM (titrated, usually from 114 µM), inactives show top-dose activity change, negative = inhibition, actives largely listed as inhibitors | 360,000 tested, 3% active; further: nearly all actives have a fitted effect of over 60% in size
#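 First, TGR (20 nM dispensed) and NADPH were mixed with compound. Second, a 15 min room-temperature incubation followed. Third, further NADPH and then DTNB were added to start the reaction. Finally, TNB absorbance was monitored kinetically.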
# Numbers without * were called inactive; ? = inconclusive; . = not tested or not shown. Compounds with a hit are over-represented: about 4.1% of the library has one in this group of screens. Unless noted, the call rests on the fitted dose curve; in most records, active means well fitted curve in the direction sought with a large enough effect; inconclusive means small, poorly fitted or top-dose-only effect, or another doubt; inactive means no such curve, though single readings can be large; an effect the other way counts as inactive or inconclusive. Unless noted, on the % scale 0 is the no-effect control and ±100 the full control effect; potency means the concentration at half of the fitted maximal effect.
SMILES,FMDV inh,AmpC inh detg,AMA1-RON2 inh,AmpC inh no detg,Sm TGR inh
O=C(COC(=O)c1ccccc1Nc1ccccc1)c1ccccc1,.,-12%,69%,-39%,11%
CC[n+]1c(/C=C/c2ccc(OC)c(OC)c2)ccc2ccccc21,76%,-13%,-3%,-9%,-34%
COc1ccccc1CNC(=O)CCS(=O)(=O)c1cccc2nonc12,16%,6%,-4%,0%,45µM*
COc1cc2c(CCNC(C)=O)c[nH]c2cc1O,-17%,.,4.5µM*,.,.
Cn1c(=O)n(C)c2cc([N+](=O)[O-])c(N3CCN(C(=O)c4cccc(Cl)c4)CC3)cc21,35µM*,-9%,-2%,103%,3%
CCCCCn1cc2c(c1-c1ccccc1Br)c(=O)n(C)c(=O)n2C,0%,25%,.,.,-7%
CC(C)Nc1nc(NC(C)C)nc(N(C#N)C(C)C(=O)N(C)C)n1 (stereo not given),.,-1%,.,18%,40µM*
NS(=O)(=O)c1ccc(NC(=O)COC(=O)c2cn(-c3ccccc3)nc2-c2ccc(F)cc2)cc1,-17%,-8%,-5%,13µM*,0%
CN(Cc1ccccc1)C(=O)c1nc[nH]c1C(=O)N1CCc2ccccc2C1,-9%,-7%,3%,0%,35µM*
Cc1cc2ccccn2c1C(=O)Nc1ccccc1,19%,2%,-28%,-19%,9%
O=S(=O)(c1ccc(O)cc1)c1ccc(O)cc1,1%,3%,7%,-21%,6%
O=C(c1ccc(C(F)(F)F)cc1)N(Cc1cc2ccc(F)cc2nc1N1CCOCC1)C1CC1,2%,.,.,.,.
CCOc1cccc2cc(C(=O)Oc3ccc(OC)cc3)c(=O)oc12,-10%,-14%,0%,-16%,40µM*
CCN(CC)c1ccc(-c2nc(-c3ccccn3)no2)cc1[N+](=O)[O-],-23%,-4%,.,.,50µM*
CCOc1ccc(C(=O)OCc2cc(=O)n3nc(C4CC4)sc3n2)cc1,-13%,-1%,.,.,2%
Nc1nc(CN2CCN(Cc3ccccc3)CC2)nc(Nc2ccccc2)n1,-23%,?,?,6%,?
CN(C)C=NC(=O)c1ccc(N2CCN(c3ncc(C(F)(F)F)cc3Cl)CC2)cc1,-12%,-1%,-3%,.,14%
COc1ccc(Cl)cc1NC(=O)c1cc(S(=O)(=O)N2CCC(C)CC2)cn1C,-4%,2%,.,.,1%
CN1CC(C(=O)c2ccc(Cl)cc2)C(c2ccc(Cl)cc2Cl)C1 (stereo not given),-19%,11%,32µM*,80%,18%
Cc1ccc(N2CC(NC(=O)c3ccc(S(=O)(=O)N(C)C)cc3)CC2=O)cc1C (stereo not given),-27%,3%,.,.,6%
CCN(CCNC(=O)C1CCN(Cc2nc(-c3cccc(Cl)c3)oc2C)CC1)c1ccccc1,40µM*,-6%,?,172%,6%
CN1C2C=C3C(C#N)=C(N)C(C#N)(C#N)C(c4ccc(Br)cc4)C3C1CC2 (stereo not given),-14%,?,8%,-37%,-23%
COC(=O)C[C@]1(C(=O)OC)CN(C#N)N(c2ccc(Cl)cc2)C12c1ccccc1-c1ccccc12,4.5µM*,?,-2%,108%,-33%
O=S(=O)(c1ccc2ccccc2c1)N1CCCCCC1,0%,-3%,23%,82%,7%
O=[N+]([O-])c1cc(S(=O)(=O)N2CCCCCC2)ccc1F,?,-2%,-9%,-19%,22µM*
COc1ccc2c(c1)NC(C)(C)C=C2C,-7%,-3%,?,3%,40µM*
O=C(/C=C/c1ccc(Cl)cc1)c1cccnc1,-7%,-17%,-24%,-17%,14µM*
CCOc1ccc(C(=O)Nc2ccccc2-c2ccccc2)cc1Cl,-28%,?,14%,127%,8%
Cc1c(S(=O)(=O)c2ccccn2)c(N)n(Cc2ccccc2Cl)c1C,-8%,-7%,-14%,7%,2µM*

# Screens from PubChem.
